This is a sample that favours compounds with a hit; in the whole collection about 3.6% have one here.
BJeLR lethal: MLPCN primary cell-based screen for lethality selective to Ras in HRASV12 cells; AID 1554, 2009; hit rate 0.17% among 300,000; BJeLR (HRASV12) viability, CellTiter-Glo ATP luminescence, 48 h; inhibition, % (concentration not given with the values); in the data active = inhibition above about 50%; inconclusive = no clear call, values can overlap the other calls
BoNT A protease: BoNT/A light chain protease inhibitors, primary screen, biochemical, flow cytometry, MLPCN library; Botulinum neurotoxin type A light chain protease (Clostridium botulinum A str. ATCC 3502); multiplex microsphere protease substrate cleavage; inhibition, % at 10 µM; hit rate 0.17% among 360,000; also: plate controls were buffer without enzyme for full effect and enzyme alone for no effect
Bead autofluor: compound fluorescence in toxin protease inhibitor counterscreen; AID 624483; hit rate 3.1% among 360,000; fluorescence intensity (concentration not given with the values); compound autofluorescence counterscreen, microsphere flow cytometry; stronger effect = higher value; in the data active = fluorescence intensity above about 16000; inconclusive = no clear call, values can overlap the other calls
SARS 3CLpro inh: SARS-CoV 3CLpro protease inhibitors, primary screen, biochemical, quenched FRET; Replicase polyprotein 1ab (Severe acute respiratory syndrome coronavirus), P0C6X7; inhibition, % at 6 µM; recombinant SARS-CoV 3CLpro, quenched FRET peptide cleavage; hit rate 0.14% among 290,000; in the data active = inhibition above about 12%
BoNT-F LC inh: BoNT/F light chain protease inhibitors, primary screen, biochemical, flow cytometry, MLPCN library. Botulinum neurotoxin type F light chain protease (Clostridium botulinum). Multiplex microsphere protease cleavage assay. inhibition, % at 10 µM. hit rate 0.22% among 360,000; in the data active = inhibition above about 35%, passing the limit was not always enough; inconclusive = no clear call, values can overlap the other calls; also: plate controls were buffer without enzyme for full effect and enzyme alone for no effect
Anthrax LF prot: Bacillus anthracis LF protease inhibitors, primary screen, biochemical, multiplex microsphere, MLPCN library; multiplex microsphere protease cleavage assay; inhibition, % at 10 µM; hit rate 0.12% among 360,000; AID 588501, 2011; also: plate controls were buffer without enzyme for full effect and enzyme alone for no effect
Target sequence (P15917 whole entry, looked up): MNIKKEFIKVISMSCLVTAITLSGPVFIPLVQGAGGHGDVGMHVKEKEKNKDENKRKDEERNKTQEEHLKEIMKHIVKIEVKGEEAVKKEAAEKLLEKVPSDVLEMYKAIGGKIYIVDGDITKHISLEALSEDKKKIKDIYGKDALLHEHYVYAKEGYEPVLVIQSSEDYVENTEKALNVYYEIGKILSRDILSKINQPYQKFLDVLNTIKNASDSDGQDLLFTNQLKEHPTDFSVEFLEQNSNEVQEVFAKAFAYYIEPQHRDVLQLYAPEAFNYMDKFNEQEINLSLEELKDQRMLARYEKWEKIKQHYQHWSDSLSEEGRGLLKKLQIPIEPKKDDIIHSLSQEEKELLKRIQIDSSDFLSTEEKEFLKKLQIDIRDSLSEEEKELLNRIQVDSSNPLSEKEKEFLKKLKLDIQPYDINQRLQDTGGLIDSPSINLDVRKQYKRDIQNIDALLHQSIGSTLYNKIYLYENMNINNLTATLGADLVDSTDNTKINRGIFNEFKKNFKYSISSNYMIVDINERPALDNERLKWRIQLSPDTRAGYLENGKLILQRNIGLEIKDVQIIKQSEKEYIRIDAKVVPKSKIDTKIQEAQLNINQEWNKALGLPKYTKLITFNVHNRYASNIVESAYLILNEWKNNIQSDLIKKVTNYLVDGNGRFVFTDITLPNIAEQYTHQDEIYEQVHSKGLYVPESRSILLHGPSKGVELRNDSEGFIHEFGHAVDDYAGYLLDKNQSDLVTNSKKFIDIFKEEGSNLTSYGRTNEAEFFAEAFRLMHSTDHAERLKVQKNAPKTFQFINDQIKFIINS
Starred values were filed as active, the others as inactive; ? = inconclusive; . = no result shown. Rule as the data show it, unless noted: active = inhibition above about 30%; inconclusive = no clear call, values can overlap the other calls; inactive = below that.

SMILES	BJeLR lethal	BoNT A protease	Bead autofluor	SARS 3CLpro inh	BoNT-F LC inh	Anthrax LF prot
CCOc1ccc(NC(=O)COc2ccc(-n3cnnn3)cc2)cc1	.	?	5638	.	?	?
CCOC(=O)c1ccccc1NC(=O)Cc1ccccc1OC	-10	-3	20686*	4	-4	1
O=C(CCc1nc(-c2ccccc2)no1)NC1CCCCC1	-12	4	21669*	-1	4	-5
CCOc1ccccc1N1CCN(Cc2ccc(OC)c(OC)c2OC)CC1	17	?	21368*	3	5	-4
O=C(O)CCn1c(C2CCCCC2)nc2ccccc21	-1	0	10101	1	1	-3
COc1ccc2c(c1C)CCC(C)(C#N)C2=O (stereo not given)	.	0	3177	.	-1	-6
CC(C)OCCCNC(=O)c1cccs1	2	-1	22575*	0	1	0
O=C(NCc1ccc(F)cc1)N1CCN(S(=O)(=O)c2ccccc2F)CC1	8	-1	3663	-2	2	6
CC1CN(C2CCN(S(=O)(=O)Cc3ccccc3)CC2)CC(C)O1 (stereo not given)	0	0	22746*	0	2	-2
O=C(Oc1cccc2c(OC(=O)N3CCOCC3)cccc12)N1CCOCC1	-1	2	15381	-8	3	-4
CC1=C(C(=O)N(C(C)C)C(C)C)CC(CC(=O)NCc2ccco2)C(=O)N1Cc1ccc(C(C)(C)C)cc1 (stereo not given)	.	-1	5415	.	-2	-4
O=C(NC[C@@H]1CCCO1)c1cccc2c1C(=O)c1ccc(N3CCOCC3)cc1S2(=O)=O	.	0	3924	.	1	-2
CCO/C=C1/C(=O)N(C(C)=O)c2ccccc21	-2	?	22792*	0	-3	-1
CCn1cc(C(=O)c2ccccc2)c2ccccc21	-7	?	22254*	4	4	-4
COc1cc(CNCCO)ccc1OCC(=O)Nc1ccc(Br)cc1	8	2	22933*	1	-3	-1
Cc1ccc2cc(CN(Cc3ccco3)S(=O)(=O)c3c(C)ccc4nsnc34)c(=O)[nH]c2c1	15	0	8055	-6	-5	2
CCOc1ccc(NC(=O)c2cccc(-n3cnnn3)c2)cc1	-2	?	23535*	-2	-4	-2
COc1ccc(CNS(=O)(=O)c2ccc(OC)cc2)cc1	-10	-1	2583	-3	-18	-3
Cc1ccccc1-c1nc(CN2CCC(C(=O)NCCCN3CCCC3)CC2)c(C)o1	2	-2	17690*	1	-8	-6
Nc1nc(CCl)nc(Nc2cccc3ccccc23)n1	125*	.	.	-4	.	.
Cc1cccc(C)c1NC(=O)CSc1nnnn1C	-8	-1	9167	2	-6	-3
Cc1ccc(NC(=O)CSc2nc(-c3ccco3)cc(C(F)(F)F)n2)cc1C	13	-4	17763*	3	-10	0
C=CCNCCOCCOc1ccc(C)cc1[N+](=O)[O-]	-2	1	21806*	-2	2	-3
COc1cc(C2CC(=O)N(CC(=O)NCc3ccco3)c3ccccc3S2)cc(OC)c1OC (stereo not given)	0	-1	24105*	4	-2	-1
COc1cccc(CNC(=O)CN2C(=O)COc3ccc(S(=O)(=O)N4CCOCC4)cc32)c1	9	-1	5475	-2	-2	-5
SMILES	BJeLR lethal	BoNT A protease	Bead autofluor	SARS 3CLpro inh	BoNT-F LC inh	Anthrax LF prot
CC(=O)N(C)c1ccc(NS(=O)(=O)Cc2ccccc2)cc1	0	?	22151*	2	1	0
Cc1nc(-n2cc(F)c(=O)[nH]c2=O)c2nc(C)oc2n1	4	-2	17089*	3	-4	-4
COc1ccc(-c2cc(C(=O)Nc3c(C)nn(Cc4ccccc4)c3C)no2)cc1	0	-2	24465*	3	-6	-2
CN1CCCC1CCNC1C2CC3CC(C2)CC1C3 (stereo not given)	23	0	16148*	0	-3	-4
CCOCCCN1C(=O)CN(C2CCC(C)CC2)C(=O)C1c1ccc(C)cc1 (stereo not given)	7	2	4028	2	0	4
Cc1ccc(C2=[N+]([O-])C3(CCCCC/C3=N\NC(N)=O)N(O)C2(C)C)o1 (stereo not given)	-4	0	2485	-7	-3	3
C=C1CCN([C@H](C(=O)NCc2ccc(OC)cc2)C(C)C)S(=O)(=O)c2ccccc21	-6	0	5104	.	-1	2
O=C(CSc1nnc(-c2cccnc2)n1-c1ccccc1)Nc1ccccc1	-3	-2	9420	1	-14	-7
CC1CN(C(C)C)C(=S)NC1=O (stereo not given)	.	0	3728	.	-5	1
CCOC(=O)c1cnc(-n2nc(C)cc2C)nc1NCCO	-14	-1	22604*	2	-2	-1
Cc1ccc(-n2ncc3c(=O)n(CC#N)cnc32)cc1	1	0	20625*	-4	-2	-1
O=S(=O)(c1ccccc1)c1cnc(-c2cccnc2)nc1-c1ccc(Cl)c(Cl)c1	3	9	17469*	3	11	-21
O=C(N/N=C/C=C/c1ccccc1[N+](=O)[O-])c1ccncc1	-16	-1	3912	1	56*	?
CCOC(=O)N1CCN(c2c(F)cc3[nH]c(=S)[nH]c3c2Br)CC1	-3	1	9342	3	5	-1
COc1ccc(OC)c(C2C(C#N)=C(N)Oc3cc(N)ccc32)c1 (stereo not given)	-10	1	6142	3	-8	6
COc1ccc(N2CS(=O)(=O)/C(=C/N(C)C)C2=O)cc1	-2	0	20727*	1	0	-3
Cc1ccc(S(=O)(=O)N2CCN(C(=O)COC(=O)COc3ccccc3)CC2)cc1	2	0	20093*	-4	2	-1
COc1ccc(CCNC(=O)c2ccc(CS(=O)Cc3ccc(C)cc3)o2)cc1OC (stereo not given)	20	-2	6079	3	-1	-1
CN(Cc1ccccc1)C(=O)c1cccc(NC(=O)Cc2cccc(NC(=O)C3CCN(C(=O)c4ccccc4)CC3)c2)c1	.	0	4092	.	-1	4
O=C(c1ccc2nc3ccc(Cl)cc3c(=O)n2c1)N1CCOCC1	-3	-2	21084*	1	0	0
NC(=O)NC(c1ccccc1)c1ccccc1	-11	0	10031	7	6	1
COc1ccc(-c2nc3ccc(C(=O)NCC(OC)OC)cc3nc2-c2ccc(OC)c(OC)c2)cc1OC	-10	2	3509	1	-2	5
O=C(Nc1ccc2c(c1)OCO2)C1CCCN(c2nc3ccccc3s2)C1 (stereo not given)	0	13	18282*	1	14	-3
COc1cn(-c2ccccc2)nc1C(=O)NCc1ccccc1	-11	2	4494	2	-1	1

Bioassay records from PubChem BioAssay.
